PubChem BioAssay (NCI)
Compounds without any hit were thinned out: in the full panel of roughly 83,000, 20% have a hit.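 Single-dose data. Exposure time 48 hours. Values below 10 considered active.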 The source made the active and inactive calls.

How the values were obtained:
Assay in all cases: NCI-60 one-dose screen, 48 h (100 = growth as untreated, 0 = no growth, -100 = all killed)
Settings in all cases: 10 µM unless noted
SK-MEL-2 melanoma = test system: SK-MEL-2 melanoma
EKVX NSCLC = test system: EKVX NSCLC
SN12C renal = test system: SN12C renal
UO-31 renal = test system: UO-31 renal
TK-10 renal = test system: TK-10 renal
ACHN renal = test system: ACHN renal
A498 renal = test system: A498 renal
CCRF-CEM leukemia = test system: CCRF-CEM leukemia
MOLT-4 leukemia = test system: MOLT-4 leukemia
SR leukemia = test system: SR leukemia
RPMI-8226 leukemia = test system: RPMI-8226 leukemia
OVCAR-8 ovarian = test system: OVCAR-8 ovarian
OVCAR-5 ovarian = test system: OVCAR-5 ovarian
OVCAR-4 ovarian = test system: OVCAR-4 ovarian
SK-OV-3 ovarian = test system: SK-OV-3 ovarian
IGROV1 ovarian = test system: IGROV1 ovarian
OVCAR-3 ovarian = test system: OVCAR-3 ovarian
HS 578T breast = test system: HS 578T breast
NCI/ADR-RES ovarian = test system: NCI/ADR-RES ovarian
CAKI-1 renal = test system: CAKI-1 renal

Structure (SMILES) | growth (SK-MEL-2 melanoma) | growth (EKVX NSCLC) | growth (SN12C renal) | growth (UO-31 renal) | growth (TK-10 renal) | growth (ACHN renal) | growth (A498 renal) | growth (CCRF-CEM leukemia) | growth (MOLT-4 leukemia) | growth (SR leukemia) | growth (RPMI-8226 leukemia) | growth (OVCAR-8 ovarian) | growth (OVCAR-5 ovarian) | growth (OVCAR-4 ovarian) | growth (SK-OV-3 ovarian) | growth (IGROV1 ovarian) | growth (OVCAR-3 ovarian) | growth (HS 578T breast) | growth (NCI/ADR-RES ovarian) | growth (CAKI-1 renal)
CNC(=O)c1cc(Oc2ccc3c(c2)sc2nc(-c4ccc(OC)cc4)cn23)ccn1 | 44.2% (inactive) | 52.7% (inactive) | 69.7% (inactive) | 52.2% (inactive) | 21.1% (inactive) | 83.8% (inactive) | 16.9% (inactive) | 66.9% (inactive) | 76.6% (inactive) | 38% (inactive) | 20.2% (inactive) | 52.4% (inactive) | 36% (inactive) | 65.8% (inactive) | 16.8% (inactive) | 83.3% (inactive) | 4.08% (active) | 76.8% (inactive) | 71.3% (inactive) | –
C=CCn1c(SCC(=O)Nc2ccc(/C(C)=N/O)cc2)nnc1-c1cc(-c2ccc(S(N)(=O)=O)cc2)nc2ccccc12 | 83.7% (inactive) | 91.8% (inactive) | 77.7% (inactive) | 74.5% (inactive) | 121% (inactive) | 96.9% (inactive) | 89.2% (inactive) | 45.8% (inactive) | 37.9% (inactive) | 56.7% (inactive) | 48.8% (inactive) | 54.7% (inactive) | 93.5% (inactive) | 66.2% (inactive) | 109% (inactive) | 30.9% (inactive) | 70.9% (inactive) | 74.1% (inactive) | 99% (inactive) | –
CN(Cc1cc(Br)cc(Br)c1O)Cc1cc(Br)cc(Br)c1O | 51% (inactive) | 54.8% (inactive) | 45.1% (inactive) | 23.4% (inactive) | 40.6% (inactive) | 31.4% (inactive) | 66.5% (inactive) | 18.2% (inactive) | 21.5% (inactive) | 33.8% (inactive) | 27.6% (inactive) | 16.6% (inactive) | 68.9% (inactive) | 15.7% (inactive) | 56.4% (inactive) | 29.9% (inactive) | 4.97% (active) | 58.9% (inactive) | 9.38% (active) | –
CCOC(=O)c1c(C)nc2ccccc2c1/C=C/c1ccccc1 | 71.7% (inactive) | 63.6% (inactive) | 88.3% (inactive) | 60.7% (inactive) | 92.5% (inactive) | 72.7% (inactive) | 76% (inactive) | 45.8% (inactive) | 23.6% (inactive) | 60.3% (inactive) | 42.2% (inactive) | 53.8% (inactive) | 97% (inactive) | 65% (inactive) | 91.5% (inactive) | 75% (inactive) | – | 94.8% (inactive) | 24.8% (inactive) | –
O=C(Nc1ccccc1[N+](=O)[O-])c1ccc(Cl)c(Cl)c1 | 95.6% (inactive) | 85.3% (inactive) | 94.7% (inactive) | 71.1% (inactive) | 124% (inactive) | 94.7% (inactive) | 58.7% (inactive) | 106% (inactive) | 96.7% (inactive) | – | 90.1% (inactive) | 95.5% (inactive) | 111% (inactive) | 81.4% (inactive) | 94.9% (inactive) | 87.2% (inactive) | 97% (inactive) | 87.8% (inactive) | 87.2% (inactive) | –
O=C1Nc2c(C(=O)O)cccc2/C1=N/c1n[nH]c(=S)s1 | 98.8% (inactive) | 77.6% (inactive) | 93.4% (inactive) | 69.9% (inactive) | 117% (inactive) | 78% (inactive) | 115% (inactive) | 88.7% (inactive) | 90% (inactive) | 84.6% (inactive) | 87.7% (inactive) | 91% (inactive) | 98% (inactive) | 87.9% (inactive) | 85.7% (inactive) | 83% (inactive) | 99.1% (inactive) | 87% (inactive) | 101% (inactive) | –
CCOC(=O)C1=C(C)/C(=C\c2[nH]c(C)c(C(=O)OCC)c2C)N=C1C | 85.6% (inactive) | 94.2% (inactive) | 79.1% (inactive) | 73.7% (inactive) | 108% (inactive) | 96.5% (inactive) | 103% (inactive) | 4.69% (active) | 9.99% (active) | 11.9% (inactive) | 62.9% (inactive) | 61.5% (inactive) | 97.8% (inactive) | 81.9% (inactive) | 84.4% (inactive) | 97% (inactive) | 21.7% (inactive) | 103% (inactive) | 88.9% (inactive) | –
O=C(CSc1nc(-c2ccccc2)cc(=O)[nH]1)Nc1nc(-c2ccccc2)cs1 | 96.9% (inactive) | 75.7% (inactive) | 102% (inactive) | 65.2% (inactive) | 106% (inactive) | 95.2% (inactive) | 114% (inactive) | 96.2% (inactive) | -17.6% (active) | 45.1% (inactive) | 96.1% (inactive) | 97% (inactive) | 95.9% (inactive) | 96.1% (inactive) | 84.1% (inactive) | 57.8% (inactive) | 101% (inactive) | 90% (inactive) | 93.2% (inactive) | –
CC1(C)NCCC[C@]2(C)[C@H]3CC[C@H]4[C@H]5[C@H](C(=O)/C=C/c6cccnc6)CCC[C@]5(CO)CC[C@@]4(C)[C@]3(C)CC[C@@H]12 | 96.9% (inactive) | 79.2% (inactive) | 58.5% (inactive) | 57.8% (inactive) | 106% (inactive) | 80.4% (inactive) | 93.9% (inactive) | – | 7.39% (active) | -24.6% (active) | 13.1% (inactive) | – | 74.8% (inactive) | 75.3% (inactive) | 108% (inactive) | 26.6% (inactive) | 60.1% (inactive) | 74.4% (inactive) | – | 47.8% (inactive)
N#C/C(=C\c1ccc(-c2cccc(C(F)(F)F)c2)o1)c1ccccc1 | 98.9% (inactive) | 67% (inactive) | 90.2% (inactive) | 68.7% (inactive) | 150% (inactive) | 85.2% (inactive) | 102% (inactive) | – | 89.7% (inactive) | 86.3% (inactive) | 90.9% (inactive) | 101% (inactive) | 96.9% (inactive) | 79% (inactive) | 84.7% (inactive) | – | 95.6% (inactive) | – | 101% (inactive) | 69% (inactive)
Nc1nc(N)c2c(n1)NC(c1ccc(Cl)cc1)C1CCc3ccccc3C1=N2 (stereo unspecified) | 102% (inactive) | 35.8% (inactive) | 65.9% (inactive) | 55.8% (inactive) | 49.2% (inactive) | 52.7% (inactive) | 69.5% (inactive) | 51.5% (inactive) | 22.5% (inactive) | – | 41.9% (inactive) | 70.7% (inactive) | 103% (inactive) | 39.2% (inactive) | 66.8% (inactive) | 77.2% (inactive) | 40.5% (inactive) | 80.9% (inactive) | 52.5% (inactive) | –
Cc1ccc(/C=C/C(=O)c2cccc(OCCCOc3cccc(C(=O)/C=C/c4ccc(C)cc4)c3)c2)cc1 | 105% (inactive) | 80% (inactive) | 79.6% (inactive) | 64% (inactive) | 120% (inactive) | 78.6% (inactive) | 86.4% (inactive) | 73.6% (inactive) | 85.1% (inactive) | 25.9% (inactive) | -0.643% (active) | 87.5% (inactive) | 124% (inactive) | 65.3% (inactive) | 99.2% (inactive) | 77.2% (inactive) | – | 86.1% (inactive) | 91.4% (inactive) | –
CN1CCN(c2ccc3nc4c(nc3c2C(F)(F)F)C(=O)c2ncccc2C4=O)CC1 | -34.5% (active) | 5.13% (active) | -95.4% (active) | -19.1% (active) | 80.3% (inactive) | -44.2% (active) | -21.1% (active) | 5.71% (active) | -36.4% (active) | -27.2% (active) | 27.6% (inactive) | -10.9% (active) | -90.4% (active) | -91.1% (active) | 29.7% (inactive) | -32.6% (active) | -27.9% (active) | -16% (active) | 10.1% (inactive) | –
O=S(=O)(NCCNc1nccc(-c2c(-c3ccc(F)c(O)c3)nc3sccn23)n1)c1ccc(F)cc1 | 12.3% (inactive) | 55.7% (inactive) | 28.5% (inactive) | 3.56% (active) | 83.5% (inactive) | 19.7% (inactive) | 70.9% (inactive) | 12.7% (inactive) | 11.7% (inactive) | 1.25% (active) | 11.5% (inactive) | 29% (inactive) | 67.9% (inactive) | 31.5% (inactive) | 36.1% (inactive) | 12.2% (inactive) | 39.4% (inactive) | 26.9% (inactive) | – | –
CCN1C(=O)N(CC)C2Nn3c(s/c(=C\c4ccccc4Br)c3=O)=NC21 (stereo unspecified) | 48.5% (inactive) | 44.4% (inactive) | 35.4% (inactive) | – | 81.5% (inactive) | 30.5% (inactive) | -0.799% (active) | 15.2% (inactive) | 23.2% (inactive) | 15.7% (inactive) | 35.4% (inactive) | 15.4% (inactive) | 28.9% (inactive) | 47.5% (inactive) | 44.7% (inactive) | 25.7% (inactive) | -7.24% (active) | 11.4% (inactive) | 5.54% (active) | 21.5% (inactive)
